Laboratory results taken from the supplement of paper PMC6555819.

Assays:
Assay in all cases: PBM binding z-score (relative to random genomic background probes); higher = stronger binding; sequences stand for … in GC…GCGATTGACAGCGTAGAATGAAGG
[1] = tested on: RARb homodimer (NR concentration 270 nM)
How it was run: (§1)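 Ligand-free nuclear receptor dimers were applied to custom Agilent 4×180K protein-binding microarrays whose double-stranded probes carried direct-repeat seeds, single-nucleotide variants, half-site ablations and random human genomic background sequences in 34-nt variable regions. Incubation lasted 1 h. Binding z-scores were computed against the random background probes from regression-normalized fluorescence.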

[2] = tested on: RARg:RXRa (NR concentration 270 nM, RXRa partner concentration 90 nM)
How it was run: as §1

[3] = tested on: RARg homodimer (NR concentration 270 nM)
How it was run: as §1

[4] = tested on: RXRa DBDmut IVT, anti-RXR (DBD mutation: RXRa K156A/R161A, NR concentration 90 nM)
How it was run: as §1

[5] = tested on: RXRa homodimer (NR concentration 180 nM)
How it was run: as §1

[6] = tested on: THRa:RXRa (NR concentration 90 nM, RXRa partner concentration 90 nM)
How it was run: as §1

[7] = tested on: THRa homodimer (NR concentration 90 nM)
How it was run: as §1

[8] = tested on: VDR:RXRa (NR concentration 270 nM, RXRa partner concentration 90 nM)
How it was run: as §1

[9] = tested on: VDR homodimer (NR concentration 270 nM)
How it was run: as §1

Sequence	PBM binding z-score [1]	PBM binding z-score [2]	PBM binding z-score [3]	PBM binding z-score [4]	PBM binding z-score [5]	PBM binding z-score [6]	PBM binding z-score [7]	PBM binding z-score [8]	PBM binding z-score [9]
CCTCGCAGGACAACAGGAGGTCAGAGCTGCCAGA	3.19	2.79	2.57	0.186	1.86	2.51	0.912	1.42	1.05
CCTACTGGGCCAAACAGGTCATTGATGCCGATAA	2.13	1.56	1.36	0.175	1.38	1.39	0.0902	2.82	1.53
TGAATGAGGTTATAAGATCAGGGGACGTTGCAAA	0.854	1.51	0.975	1.3	2.02	2.1	0.619	–	1.21
TCGGGTAGGTTAGGGGCATTCAGAATGGCGTCGA	1.88	1.07	1	0.943	1.02	2.44	1.61	–	1.79
CGTCCAAGGTCTATGCTAGGTCAGTGAAAGCATT	2.43	1.52	1.37	0.335	0.248	2.21	0.687	–	0.404
ATACCAAGGTGATCGTGATGTCGTTGATACTAAC	0.279	0.25	0.334	0.0865	0.28	0.81	0.541	–	0.117
CCTACTAGTTGACCATAAGGGCAACCGAAGCTCG	1.92	0.922	0.714	0.0414	0.509	1.75	1.28	–	0.643
ATCGAAAGGACGTGAGGTGAGTATACAGAAAGGC	0.895	0.703	1.12	-0.854	0.282	1.89	0.987	–	0.126
CCTCGGAGGACAACAGGAGGTCAGAGCTGCCAGA	3.64	3.37	2.98	0.172	1.76	2.89	1.04	–	1.21
GCATATAGGTAATACAAGCTGAAAGTCCGATTGT	-0.29	0.165	0.41	0.344	0.524	-0.299	-0.467	–	-0.000967
ACTAGCAGGCCAAGTTTGGGTCACCCAAACAAAG	2.48	2.88	2.18	-0.623	1.45	2.96	1.36	–	0.196
TAGCCTAGGTCATGGGCCAATATACCACGCGAAC	2.95	4.22	4.2	0.955	3.55	3.1	1.43	–	0.541
ATCTCTAGGTAAACAAGTTCAGTGAATGCCGAAC	1.51	0.719	1.05	1.09	0.385	1.33	0.65	–	2.69
CCTACTGGGCCCTCAGGTCATTGATATCAACGTT	2	1.1	0.939	-0.149	0.755	3	2.78	–	1.17
CTACCAAGGTGAACAAGATCGTTGATTACTATTC	0.653	0.951	0.995	0.225	0.874	1.66	0.798	–	-0.0814
TCTATTAGTGGATTAGGGCAACCGAAACAGCGGA	0.492	0.384	0.643	1.06	0.49	0.449	0.4	–	0.393
TGAATGATGTTATAAGATCAGGGAACGTTGCAAA	-0.648	0.116	0.244	-1.01	0.153	-0.185	-0.281	–	-0.22
ACTATTAGTTGACTTAGGGCAACCGGTACGACGC	1.12	0.684	0.734	0.426	0.446	1.47	0.512	–	0.456
AGAACGAGGGCAATGAGTTGTTAGCACGGGTGGC	0.552	0.787	1.3	1.76	0.588	0.64	-0.39	–	2.19
AGAATGAGGTTATTAAGGTCAGGGAATTGCGGTC	4.31	4.16	3.63	2.88	4.62	4.71	5.16	–	4.86
TCATATAGGTAAATGCTAGGTGGAAGTCCGATCT	-0.19	0.303	0.0562	1.28	0.571	0.0546	-0.18	–	0.0417
CATACTAGGTCACCGGAAGGTCAAAGTCCGCATG	5.62	8.44	7.45	2.21	6.33	4.43	3.31	–	3.9
CGAACTAGGTCATCCAGCACAGTGAATACATTGA	2.79	4	4.55	2.13	2.92	2.85	1.13	–	1.16
AGAATGAGGATATTAAGATCAGGGAATTGCGGTC	-0.295	0.0101	0.354	0.0131	0.0885	0.447	-0.112	–	0.17
TCTTATAGGTAAACAGGTGAAAGTCCGTAAGTTA	0.802	0.615	0.392	1.1	0.864	0.793	0.397	–	0.462
CCTAATGGGCCAAGGTCATTGATCAGTCAAAGCA	3.46	3.94	3.82	1.91	3.73	3.4	2.52	–	3.34
GCTATTAGCTGAAAGGGCAACCGAATGATTCTCG	1.53	0.817	0.974	0.616	0.703	0.363	-0.714	–	-0.0197
ACTTACGGGTCATCGAGGTTATAGCACGCGTATA	3.64	5.43	4.96	2.98	6.18	4.03	1.28	–	4.26
TCTGCTAGGTCAACGATGTTCAGCTAATCTGCTA	2.97	3.73	4.24	1.03	2.47	2.73	0.88	–	-0.288
